# Screen size: about 69,000 compounds; about 420 (0.61%) showed an effect of 50% or more. The sample as a whole holds a higher share of strong results than the screen did.
# Molecular target: T1, Histidine--tRNA ligase (Leishmania infantum) (UniProt A4I591)
# T1 sequence (whole entry): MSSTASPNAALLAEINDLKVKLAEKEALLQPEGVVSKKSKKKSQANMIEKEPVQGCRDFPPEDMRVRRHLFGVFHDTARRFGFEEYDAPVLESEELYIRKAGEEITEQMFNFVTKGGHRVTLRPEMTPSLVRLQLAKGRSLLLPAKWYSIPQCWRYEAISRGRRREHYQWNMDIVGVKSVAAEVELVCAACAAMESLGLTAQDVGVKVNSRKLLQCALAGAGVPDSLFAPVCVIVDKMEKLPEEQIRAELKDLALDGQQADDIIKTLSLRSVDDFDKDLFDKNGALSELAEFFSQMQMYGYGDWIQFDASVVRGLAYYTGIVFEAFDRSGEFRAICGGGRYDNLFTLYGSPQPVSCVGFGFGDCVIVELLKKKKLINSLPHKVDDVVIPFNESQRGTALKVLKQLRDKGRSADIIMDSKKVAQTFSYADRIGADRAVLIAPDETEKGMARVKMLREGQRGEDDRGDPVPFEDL
# Assay: Leishmania infantum Histidine tRNA synthetase (LdHisRS)
# Type: functional
# Design: scale not given: in the data most compounds retested in dose-response had high values
# Conditions: 30 µM
row,Compound,Percent Effect [%]
1,O=C(Cc1ccncc1)N1C[C@@H]2CC[C@H](C1)N(Cc1ccccc1)C2=O,6.56
2,CN(Cc1ccco1)[C@@H]1CN(Cc2cccs2)C[C@@H]2CCCO[C@@H]21,5.46
3,O=C1CCC(C(=O)Nc2ccc(=O)n(Cc3ccccc3Cl)c2)N1 (stereo unspecified),20.5
4,CNC(=O)CN1CCC(CN(C)Cc2ccc(C)cc2C)CC1,2.04
5,COCc1nc2cc3c(cc2c(=O)o1)OCCCO3,15.7
6,Cn1cc(NC(=O)N2CCC(NS(C)(=O)=O)CC2)ccc1=O,91.5
7,CCN1CC[C@@]2(C(=O)N3CCCC3)CCN(S(C)(=O)=O)CC[C@@H]12,21.4
8,COCc1ccccc1CNc1nnc(C)c(C)c1C#N,12.3
9,Cn1nc2c(cc1=O)CN(Cc1coc(-c3ccccc3)n1)CC2,44.7
10,Cc1ccnc(OC[C@]23COC[C@H]2CN(C(=O)C2=CCCCC2)C3)n1,5.56
11,Cc1cc(CNc2ccc3nc(C)sc3c2)no1,58.6
12,Cc1cc(C(=O)N2CC[C@@H]3CO[C@@H](CN4CCCC4)[C@@H]3C2)no1,-2.63
13,COCCNC(=O)[C@H]1C[C@@H]2CCN(c3nncs3)C[C@H]2O1,5.77
14,COC(=O)[C@@H](NC(=O)c1coc(COc2cccc(F)c2)n1)C(C)C,6.58
15,Cc1cccc(CN2C[C@@H]3COC[C@]3(CNC(=O)C3CC3)C2)c1,11.9
16,Cn1cnc2c1CCN(Cc1csc(-c3ccccc3)n1)C2,15.7
17,Cc1nnc(NCC2(c3ccccc3)CC2)c(C#N)c1C,9.62
18,NC(=O)CN(Cc1ccc(Br)cc1)C(=O)c1ccccn1,7.29
19,O=C(O)CN1CCC(F)(F)C2(CCN(c3ccccc3)C2)C1 (stereo unspecified),53.9

row,Compound,Percent Effect [%]
1,COCCNC(=O)Cn1c(-c2ccco2)cc2cccnc21,14.8
2,CC(C)[C@H](NS(C)(=O)=O)C(=O)NCc1cc(-c2ccco2)n[nH]1,54.3
3,Cc1ccc(NS(=O)(=O)c2cnn(Cc3ccccc3)c2)c(C(=O)O)c1,23.9
4,c1ccc(Oc2cccc(OC34CCCN(CC3)C4)c2)cc1 (stereo unspecified),51
5,Cc1nc(-c2ccc(CC(=O)N3CCN(C(=O)C(C)C)CC3)cc2)cs1,63.6
6,CN(C)C(=O)N1C[C@@H]2COC[C@]2(CNS(C)(=O)=O)C1,4.51
7,COc1ccc(NC(=O)Cn2nc(C)c(C)cc2=O)cc1,-0.8
8,Cc1nn(CCC#N)c(C)c1[C@@H]1C=C[C@@H](NCc2ccc(F)cc2)C1,25
9,Cc1ccc(N2C[C@H]3OCC[C@H]3[C@H](C(=O)NC3CCC3)C2)nn1,11.8
10,O=C(NCCNc1cncc(Br)c1)c1ccc(O)cc1,42.5
11,O=C(c1ccco1)N1C[C@@H]2[C@@H](C1)OCC(=O)N2Cc1cccnc1,20.4
12,Cc1ccccc1N1CCN(c2nc(N(C)C)nc3c2CCNC3)CC1,58.6
13,Cc1cc(-c2nn(C)c(Cl)c2CN2CCOCC(O)C2)no1 (stereo unspecified),15.2
14,Cc1ccc(C)c(OC(C)C(=O)NCCNc2cccnc2)c1 (stereo unspecified),60.6
15,Cn1nc2c(cc1=O)CN(Cc1nnc(-c3ccc(F)cc3)o1)CC2,78.7
16,Cc1nnc(N2CC[C@H]3O[C@H](C(=O)NCc4ccccn4)CC[C@H]32)s1,20
17,CNC(=O)[C@@H]1COC[C@H]2CN(C(=O)c3ccc(C)c(F)c3)C[C@H]21,12.3
18,O=C1CC[C@]2(CC[C@@H](NCc3ccsc3)CC2)N1Cc1ccccc1,25
19,O=C(NC1CC1)[C@@H]1CCO[C@@H]2CCN(CCc3ccccc3)C[C@@H]21,15.1

row,Compound,Percent Effect [%]
1,COc1cccc(N2CCN(Cc3ccc4occc4c3)CC2=O)c1,13.5
2,Cc1ccccc1-c1noc(CN2CCc3cncnc3C2)n1,-42.2
3,COc1ccc(CNCC2CCN(c3ccccc3OC)C2)cc1O (stereo unspecified),16.1
4,O=C(NC1CCCC1)C1Cc2nc(-c3ccsc3)sc2N1CC1CC1 (stereo unspecified),23.6
5,O=C(C1CCOCC1)N1C[C@H]2C[C@H](OCc3ccccc3)C[C@H]2C1,12.9
6,CCn1nnc2c1C(COCC(=O)N(C)C)CN(Cc1ccco1)C2 (stereo unspecified),50.9
7,c1coc(CN2C[C@H](OCC3CCOCC3)[C@H]3COC[C@H]32)c1,9.02
8,CC(=O)Nc1ccc2nc(CN(C)Cc3noc(C)n3)ccc2c1,18.4
9,COc1ccccc1CN(C)C(=O)CN1CC(n2nc(C)cc2C)C1,40.2
10,O=C(NCc1cccnc1N1CCc2ccccc2C1)c1cc(=O)[nH][nH]1,50
11,c1cnc(N2C[C@H]3CCN(c4cccnc4)C[C@H]3C2)nc1,23.1
12,CN(C)S(=O)(=O)N1C[C@H]2CCC[C@@]2(COCc2ccccn2)C1,-17.6
13,Cc1nc(CN2C[C@@H]3CN(C(=O)NC(C)C)C[C@@H]3C2=O)cs1,2.94
14,Cc1cc(C(=O)NCC(F)(F)F)c2c(C3CCCN3)noc2n1 (stereo unspecified),71.7
15,CC(C)CO[C@H]1CN(S(=O)(=O)c2cn(C)cn2)[C@@H]2CCCO[C@H]12,1.01
16,CC(=O)N1CCO[C@@H]2CN(Cc3cccc(Cl)c3)C[C@@H]2C1,15.3
17,CSc1nsc(SCC(=O)c2cc3c(cc2Cl)NC(=O)C3)n1,13.2
18,Cc1cc(NC(=O)CN2CCc3nn(C)c(=O)cc3C2)no1,100

# Source: ChEMBL document CHEMBL3988442, “University of Dundee, Small-Polar-MMV Screening Library” (2021)
